# Test results as given in PubChem BioAssay (NCI).
# Compounds without any hit were thinned out: in the full panel of roughly 83,000, 20% have a hit.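 Negative percent growth values reflect cell death: -40 means 40% of the cells present at the start died, and -100 means all died.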 A number with no mark means an inactive call. Active and inactive are the calls of the source. How the source made its calls: active means growth percent below 10; inactive means the rest.
# Test system: T-47D breast
# Assay: NCI-60 one-dose screen, 48 h (100 = growth as untreated, 0 = no growth, -100 = all killed)
# Settings: 10 µM
row,SMILES,growth
1,COc1ccc(OC)c(/C=N/NC(=O)c2ccc3nc(-c4ccc(Cl)cc4)[nH]c3c2)c1,38.2%
2,Cc1ccc(-c2cc(-c3cc4ccccc4nc3Cl)[nH]c(=O)n2)cc1,3.13% (active)
3,CN1C(=O)N(C)C2SC(N/N=C/c3ccccc3)=NC21 (stereo not given),69.5%

# Test system: BT-549 breast
# Assay: as above
# Settings: 10 µM
row,SMILES,growth
1,CCN1CCN(Cc2ccc(C(=O)Nc3cccc(-c4cn(-c5ccc6oc(=O)ccc6c5)nn4)c3)cc2C(F)(F)F)CC1,-79.2% (active)
2,COc1cc2oc(-c3cccc(C(=O)Nc4ccc(Cl)cc4)c3)cc(=O)c2c(OCCNC(=O)CNC(=O)OC(C)(C)C)c1OC,51.2%
3,O=C(NO)c1ccc(CN2CCN(c3nc(-c4ccccc4)c4ccccc4n3)CC2)cc1,35.8%
4,COC[C@@H](CC(C)C)N=C1NC(=O)/C(=C/c2ccc3ncsc3c2)N1,-10.9% (active)
5,O=C(/C=C/Nc1ccc(F)cc1F)c1ccc2c(c1)Nc1ccccc1S2,85.7%
6,COc1ccc(-c2cc(C(=O)N=Nc3c(O)[nH]c4ccc(F)cc34)c3ccccc3n2)cc1,86.3%
7,COc1cc(C2CC(c3ccccc3)=Nc3c(N)nc(N)nc3N2)ccc1Oc1nc(Nc2ccc(F)cc2)nc(N(C)C)n1 (stereo not given),45%
8,COc1ccc(-c2cc(C(=O)N=Nc3c(O)[nH]c4ccccc34)c3ccccc3n2)cc1,72.9%
9,Cc1ccc(CSc2nc(Cl)c(C#N)c(-c3ccc(F)cc3)n2)cc1,56.4%
10,O=C(Nc1ccc(I)cc1)Nc1nc2ccc([N+](=O)[O-])cc2s1,-99.6% (active)
11,O=C(Nc1nc2ccccc2s1)c1ccc(Br)cc1,90.3%
12,O=c1oc2ccccc2cc1-c1csc(N=Nc2c(O)[nH]c3ccc(Br)cc23)n1,62.9%
13,COc1cccc(-c2ccc(/C=N/NC(=O)c3[nH]c4ccc(Br)cc4c3-c3ccccc3)o2)c1,25.8%
14,COc1ccc(-c2cc(-c3cc(C(=O)c4ccc(Br)cc4)n4ccc(C)cc34)nc(N)c2C#N)cc1,104%
15,CC1(C)[C@@H](NCO)CC[C@]2(C)[C@H]3C(=O)C=C4[C@@H]5C[C@](C)(CO)CC[C@]5(C)CC[C@@]4(C)[C@]3(C)CC[C@@H]12,81.8%
16,CO[C@@H]1CSS[C@H]1Cn1nc(-c2ccc(Oc3ccccc3)cc2)c2c(N)ncnc21,63.8%
17,CC(=O)Nc1ccc(-c2cn(-c3cccc(C(=O)Nc4ccc(F)c(C(F)(F)F)c4)c3)nn2)cn1,103%
18,CC1(c2ccccc2)NC(=O)N(CC(=O)Nc2ccc(C(=O)/C=C/c3ccccc3)cc2)C1=O (stereo not given),36%
19,CN(C(=O)c1ccc(C(C)(C)C)cc1)c1sc2c(c1C#N)CCC(=O)C2,-27.7% (active)

row,SMILES,growth
1,Nc1nc(-c2ccccc2)cs1,31.1%
2,CN1C(=O)N(C)C2SC(N/N=C/c3cccs3)=NC21 (stereo not given),21.4%
3,O=C(CSc1nnc(-c2c[nH]c3ccccc23)n1-c1ccccc1)c1ccccc1,62.2%
4,Nc1nc2c(F)c(F)c(F)c(F)c2s1,105%
5,CC1=C(c2cc(-c3ccc(Cl)cc3)c(C#N)c(N)n2)C(c2ccccc2)NC(=S)N1 (stereo not given),42.1%
6,Cc1noc2c(Cc3ccc([N+](=O)[O-])cc3)nn(CC(=O)N/N=C/c3ccc(Cl)cc3)c(=O)c12,56%
7,CN1CCN(Cc2ccc(C(=O)Nc3cccc(Nc4ccc5cc(O)ccc5n4)c3)cc2C(F)(F)F)CC1,78.1%
8,CN1CCN(c2ccc(C(=O)/C=C/c3ccc(OC(F)F)cc3)cc2)CC1,19.2%
9,CN1CCN(Cc2ccc(NC(=O)c3cncc(C#Cc4cnc5ccc(N[C@H]6CCOC6)nn45)c3)cc2C(F)(F)F)CC1,-67.7% (active)
10,C/C(=N\NC(N)=S)c1ccc(Nc2nc(SC(C)C)nc(-c3ccccc3)c2C#N)cc1,28.5%
11,COc1ccc2[nH]c(=O)c(CSc3ccc(Nc4nccc(-c5ccc(Cl)cc5)n4)cc3)cc2c1,104%
12,CCOc1ccc(/C=N/NC(=O)Cn2nc(Cc3ccc([N+](=O)[O-])cc3)c3onc(C)c3c2=O)cc1,55.2%
13,Brc1ccc(/C=C/c2n(Cc3ccc4ccccc4c3)c3ccccc3[n+]2Cc2ccc3ccccc3c2)cc1,-56.6% (active)
14,COc1ccc(C2N(c3ccc(Br)cc3)N=C(C(C)=O)N2[C@H]2[C@H](OC(C)=O)O[C@H](COC(C)=O)[C@@H](OC(C)=O)[C@@H]2OC(C)=O)cc1 (stereo not given in full),91.2%
15,CCN1CCN(c2ccc(NC(=O)Nc3ccc(-c4cc(C(=O)NC(C)C)c5ncccc5n4)cc3)cc2C(F)(F)F)CC1,-82.1% (active)
16,COc1ccc(OC)c(/C=N/NC(=O)c2ccc3nc(-c4ccc(Cl)cc4)[nH]c3c2)c1,74.3%
17,Cc1ccc(-c2cc(-c3cc4ccccc4nc3Cl)[nH]c(=O)n2)cc1,-76.8% (active)
18,CN1C(=O)N(C)C2SC(N/N=C/c3ccccc3)=NC21 (stereo not given),58.7%
